# ChEMBL document CHEMBL3988442, “University of Dundee, Small-Polar-MMV Screening Library” (2021)
# Among all 69,000 compounds or so, about 950 (1.4%) showed an effect of 50% or more. This excerpt belongs to a sample that is enriched for strong results.
# System: Mycobacterium tuberculosis
# Assay: Cornell M. t heat shock assay; also: in the data most compounds retested in dose-response had high values
# Type: functional, organism-based
# Design: dose or concentration left out as unconfirmed
row,SMILES,Percent Effect [%]
1,CC(=O)c1ccc(NC(=O)c2ccc3c(c2)C2(CCCCC2)CN3)cc1.O=C(O)C(F)(F)F,36.54
2,O=C(c1cc[nH]n1)N1CCc2ncnc(NCc3ccccn3)c2CC1,-1.441
3,CCc1noc(CS(=O)(=O)CC=C(C)C)n1,29.3
4,Cc1cccc(NC(=O)C2(n3cnnn3)CCCCC2)n1,-23.83
5,O=C(NCC1CC1)C1CN(Cc2ccncc2)Cc2ccnn2C1.O=C(O)C(F)(F)F.O=C(O)C(F)(F)F.O=C(O)C(F)(F)F (centres undefined),-17.14
6,O=C(O)C(F)(F)F.O=C(c1cscn1)N1CCC2(CCN(Cc3cccs3)CC2)C1,3.711
7,O=C(N[C@@H]1CN(Cc2ccoc2)[C@@H]2CCCO[C@@H]21)C1CC1.O=C(O)C(F)(F)F,-3.228
8,Fc1cccc(CN2CCC(c3noc(-c4cnccn4)n3)CC2)c1F,-19.36
9,COc1ccc2nnc(C(=O)NC3CCCC3)nc2c1,57.83
10,COc1nn(C)c2c1CCCN(C(=O)c1cccc3cccnc13)C2.O=C(O)C(F)(F)F,-1.629
11,O=C(O)C(F)(F)F.c1cn2c(n1)CN(Cc1ccsc1)CC(Cn1cncn1)C2 (centres undefined),-22.01
12,Cc1noc([C@]23COC[C@H]2CN(C(=O)CN(C)C)C3)n1.O=C(O)C(F)(F)F,15.78
13,Cc1ccc(O[C@@H]2C[C@H]3CN(c4ncc(F)cn4)CCN3C2)cc1.O=C(O)C(F)(F)F.O=C(O)C(F)(F)F,19.77
14,CC(C)CCOCCNC(=O)Nc1cc(C(F)(F)F)c[nH]c1=O,62.92
15,CCC1(O)CCCN(c2ncnc3c2c(C)nn3C)C1 (centres undefined),10.34
16,CCCn1cc(-c2ccnc(NC3CCCc4ccccc43)n2)c(C)n1 (centres undefined),98
17,CC(C)c1cc(NCC(C)N2CCCC2)n2nccc2n1 (centres undefined),19.07
18,COCC(=O)NC[C@H]1CC[C@H](c2nnc(-c3ccncc3)o2)CC1,-43.76
19,CC1(c2ccccc2)CCCN(Cc2cncn2C2CCCC2)C1 (centres undefined),105.4
20,CN(C)C(=O)C1(C)CN(Cc2cn(C)c3ccc(F)cc23)CCO1 (centres undefined),64.53
21,CCC(NC(=O)Nc1ccc(OC)c(C)c1)c1noc(C)n1 (centres undefined),14
22,Cc1cccc(CN2C[C@@H]3CN(C(=O)c4cnccn4)C[C@@H]3C2=O)n1.O=C(O)C(F)(F)F,-21.43
23,CC(=O)N1C[C@@H]2CC[C@H](C1)N(C(=O)CCc1n[nH]c3c1CCCC3)C2,-1.596

row,SMILES,Percent Effect [%]
1,CC(=O)N1C[C@@H]2CC[C@H](C1)N(S(=O)(=O)c1ccc(C#N)cc1Cl)C2,12.47
2,Cc1oncc1C(=O)N[C@@H]1CN(CC2CC2)C[C@@H]2CCCO[C@@H]21.O=C(O)C(F)(F)F,28.88
3,COCC(=O)N1CC[C@H]2C[C@H](C)O[C@@H]2C1,3.806
4,CC(C)C[C@H](N)c1nnc(SCC(N)=O)o1.Cl,-14.25
5,COc1cccc(CNC2CCCOc3cc(C)ccc32)n1 (centres undefined),-23.35
6,Cc1cc(CN(C)CCC(O)c2ccccc2)nn1C (centres undefined),0.01185
7,Cn1ncc2c1NC(=O)CC2c1cc(Cl)ccc1F (centres undefined),-20.48
8,O=C(CN1CC(c2nc(-c3ccco3)no2)C1)NCCc1ccccc1.O=C(O)C(=O)O,-7.325
9,Cc1nc(C2(O)CCCNCC2)sc1CCOc1ccc(F)c(F)c1.Cl (centres undefined),-9.071
10,CN(C)C(=O)Cn1c(C2CC2)c(CN2CCC(O)CC2)c2cccnc21.Cl,-13.49
11,O=S(=O)(NCCNc1cc(-n2cccc2)ncn1)c1cccs1,9.38
12,Cc1cnn(CC2CCCN2Cc2nccn2CC(F)(F)F)c1 (centres undefined),101.7
13,CCn1c(NCc2ccccc2)nc2c(C)nn(C)c2c1=O,12.91
14,CC(C)C(=O)N1CCC(C)(c2cc(O)[nH]n2)CC1,1.922
15,Cc1cc(CN2CCC(CNC(=O)c3nccc4ccccc34)C2)[nH]n1 (centres undefined),59.25
16,COCCN1CCC2(CC1)CN(C(=O)c1ccco1)CCO2.O=C(O)C(F)(F)F,-23.42
17,CCN(CC)Cc1ccc(C(=O)N2CCN(CC(C)O)CC2)o1 (centres undefined),61.39
18,O=C(NC[C@H]1OC[C@@H]2CN(Cc3ccco3)CC[C@@H]21)c1cccnc1.O=C(O)C(F)(F)F.O=C(O)C(F)(F)F,-10.25
19,CN(C)S(=O)(=O)NCc1cccnc1Oc1ccccc1,-4.23
20,CC(C)COc1ccccc1C(N)CC(C)C (centres undefined),-26.57
21,CN(Cc1cccnc1)c1nc(-c2ccccn2)nc2c1CCNCC2,7.828
22,Cn1cccc1C(=O)N1CCC2(CCN2c2ncccn2)C1.O=C(O)C(F)(F)F (centres undefined),8.832
23,O=C(O)C(F)(F)F.O=C([C@@H]1CCO[C@@H]2CCN(CCc3ccccc3)C[C@@H]21)N1CCCC1,-24.53

row,SMILES,Percent Effect [%]
1,O=C(NC[C@H]1CC[C@H](c2ccnc3ncnn32)CC1)C1CC1,14.38
2,COc1cccc(C2CCN(c3ccc4cc[nH]c4n3)C2)c1OC (centres undefined),36.99
3,CS(=O)(=O)c1nccn1Cc1ccc(C(N)=O)cc1,2.892
4,COc1ccc2c(c1)CN(C)C(=O)CCN2CC(O)C(F)(F)F (centres undefined),35.74
5,O=C(O)C(F)(F)F.O=C(O)C(F)(F)F.O=C(O)C(F)(F)F.c1cc(CN2CCN3C[C@H](Oc4cncnc4)C[C@H]3C2)ccn1,11.96
6,CC(NC(=O)Nc1nccs1)C(=O)NC1CCCC1 (centres undefined),1.171
7,O=C(O)C(F)(F)F.O=C(c1ccco1)N1CC[C@@H]2CN(C3CCOCC3)CCO[C@@H]2C1,13.99
8,Cc1cccc(COc2ccc(C(C)N)cc2)c1.Cl (centres undefined),2.748
9,CO[C@H]1CCN(C(=O)Cc2ccsc2)[C@@H]2CN(CC3CC3)C[C@H]12.O=C(O)C(F)(F)F,-6.3
10,CN(C)c1ccccc1CN1CCC(N2CCCC2=O)CC1,-7.548
11,CC(=O)N1CCc2c(nc(N(C)C)nc2NC(C)Cc2cccs2)C1 (centres undefined),23.93
12,CN1CCC/C1=N\S(=O)(=O)c1ccc(NC(=O)c2ccc(Cl)cc2)cc1,-4.489
13,O=S(=O)(C1CC1)N1CCc2ncnc(-c3ccsc3)c2CC1,-2.171
14,Cc1ccc(CN(CCCN2CCOCC2)Cc2cncn2C)o1.O=C(O)CC(O)(CC(=O)O)C(=O)O,7.314
15,Cl.O=C1CC2(CCNCC2)C(=O)N1Cc1ccc(F)cc1,-13.65
16,CCc1nnc(CN(C)c2cc(C)nc3c(C)c(C)nn23)o1,-40
17,Cc1ccc(-c2nc(CN3CC(n4nc(C)cc4C)C3)no2)cc1,24.47
18,Oc1cc(C2CCCN(Cc3cccs3)C2)nc(-c2ccccn2)n1 (centres undefined),99.87
19,CCn1nc(C)c(CN(CCOC)Cc2ccccn2)c1C,-2.912
20,COC1CCN(C(=O)CC2CCCC2)CC(=O)N(C)c2ccccc21 (centres undefined),27.7
21,Cc1nc(CN2CCOCC3(CCN(c4cnccn4)CC3)C2)cs1.O=C(O)C(F)(F)F,-3.315
22,Cc1cnc(N2CCC3(CCCN3C(=O)c3ccco3)CC2)nc1.O=C(O)C(F)(F)F,2.375
23,CN(C)C(=O)C1(C)CN(Cc2cn(C)c3ccccc23)CCO1 (centres undefined),54.51

row,SMILES,Percent Effect [%]
1,Cc1nc(C)n(CC2CCCN2Cc2nc(C)c3ccccc3n2)n1 (centres undefined),-0.1749
2,O=C1CSc2ccccc2N1CC(=O)N1CCCCC1c1nccs1 (centres undefined),95.25
3,COc1cccc(-c2nc(CNC(C)Cn3cccn3)cs2)c1 (centres undefined),89.4
4,Cl.NC1CCc2nc(-c3ccncc3)nc(Nc3cccc(F)c3)c2C1 (centres undefined),82.22
5,Cc1nc(CN2C(=O)CCC23CCN(Cc2ccco2)CC3)cs1,5.099
6,Cn1cc(CNC2CC3(CCN(S(C)(=O)=O)CC3)c3ccccc32)cn1.O=C(O)C(F)(F)F (centres undefined),36.25
7,CS(=O)(=O)Cc1ccc(Cl)cc1NCc1ccccc1F,52.35
8,O=C(O)C(F)(F)F.O=C1CC[C@]2(CC[C@@H](NC(=O)NCc3cccnc3)CC2)N1,2.106
9,c1cc(-c2nc3c(c(NCCn4ccnn4)n2)CCNCC3)ccn1,-28.7
10,CS(=O)(=O)N1CCC2(CC1)CC(NCC1CC1)c1ccccc12.O=C(O)C(F)(F)F (centres undefined),1.272
11,Cc1noc(C)c1CN1CCO[C@H]2CN(C(=O)N3CCCC3)C[C@H]21.O=C(O)C(F)(F)F,-20.16
12,CN(Cc1noc(C2CC2)n1)C1CCN(CCc2cnn(C)c2)C1 (centres undefined),-5.5
13,CC(C)c1cnc(CN(C)C2CCN(CCc3ccccn3)C2)o1 (centres undefined),-13.05
14,O=C(O)C(F)(F)F.c1ccc(N2CCCC3(CCN(Cc4cccs4)C3)C2)nc1 (centres undefined),-4.42
15,Cn1ncc2c(=O)[nH]c(CN3CCCC3c3cccs3)nc21 (centres undefined),80.29
16,O=C(c1ccco1)N1C(CO)[C@]2(O)CC[C@H]1CC2 (some centres undefined),34.52
17,O[C@@H]1CN(Cc2cccnc2)C[C@H]1Oc1ccccc1,-6.962
18,COc1cccc(C(O)CNC(=O)CC2CCCCC2)c1 (centres undefined),9.16
19,Cc1ccc(CN(CCCn2ccnc2)Cc2[nH]cnc2C)s1.O=C(O)CC(O)(CC(=O)O)C(=O)O,-16.97
20,COCCN1C(=O)C2(CCN(CC3CC3)CC2)c2ccccc21.O=C(O)C(F)(F)F,22.29
